According to PubChem BioAssay AID1347076 (National Center for Advancing Translational Sciences (NCATS), 2019):
“And” between values parts separate entries of the source, which are not always exact repeats. Equal entries are not always repeated. The campaign covered roughly 400,000 compounds. About 13,000 (3.2%) were called active. About 18% were inconclusive and are not listed. The list comes from a sample in which actives are over-represented; it also holds similar structures and randomly drawn compounds. Unmarked numbers belong to inactive results. Calls come from the whole dose curve; as a rule, active = well fitted cell-killing curve with a large enough effect; inconclusive = small, poorly fitted or top-dose-only effect, or effect the other way; inactive = flat fitted curve, though single readings scatter.

Experiment: qHTS assay for MDR1-selective chemotherapeutics: Primary screen using the drug-selected MDR subline cells KB-V1; note: nearly all actives have a fitted effect of over 60% in size
Conditions: KB-V1 MDR cells viability, CellTiter-Glo, 72 h; series mostly up to 46.1 µM; activity change, negative = cytotoxicity: at the top concentration
In short: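 KB-V1, DMEM (no phenol red) + 10% FBS; cpd pin-transferred, titration series; 72 h, 37 degrees C; CellTiter-Glo, luminescence. Data normalized, curve-fit.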
% is set by controls: 0 for no effect and ±100 for the full control effect; potency is the fitted concentration of half-maximal effect.

Row | Structure (SMILES) | activity change, negative = cytotoxicity | Potency
1 | CSCCC(c1nnnn1Cc1ccccc1)N1CCN(C/C=C/c2ccccc2)CC1 (stereo not drawn) | -8.22% | –
2 | CC1CN(c2nc(Nc3ccccc3)nc(N)c2[N+](=O)[O-])CC(C)O1 (stereo not drawn) | -8.14% | –
3 | CCc1nnc(SCC(=O)Nc2cc(OC)ccc2OC)nc1CC | -12.3% | –
4 | Cc1nn(-c2ccccn2)c2c1C(c1ccncc1)C1=C(CC(C)(C)CC1=O)N2 (stereo not drawn) | -6.62% | –
5 | Clc1cccc[n+]1CCCC[n+]1ccccc1Cl | -0.735% | –
6 | Cc1ccc(Cc2c(-c3ccc(C)cc3)nc3c4ccccc4ccn23)cc1 | 2.79% | –
7 | O=C(COc1ccccc1F)Nc1nc(-c2ccccn2)cs1 | – | 4.61 µM (active)
8 | CC1CCN(C(=O)CSc2nnc(-c3ccco3)n2N)CC1 | 0% | –
9 | CN(Cc1cccnc1)C(=O)c1cc(COc2ccc3ncccc3c2)on1 | – | 5.17 µM (active)
10 | CCN(CCO)C(=S)Nc1cc(C(=O)OC)ccc1C(=O)OC | -19.1% | –
11 | C[C@H](CO)N1C[C@H](C)[C@@H](CN(C)C(=O)C2CCCCC2)OCc2cnnn2CCCC1=O | 0% | –
12 | Cc1cccc(C)c1NC(=O)CN1CCN(c2ccc(F)cc2)CC1 | 0% | –
13 | O=C(Nc1nc2ccccc2s1)c1ccc2c(c1)OCO2 | -25.4% | –
14 | Cc1ccc(C(=O)OCC(=O)N2CCCCCC2)cc1S(=O)(=O)N1CCOCC1 | – | 14.6 µM (active)
15 | COc1ccc(N(Cc2ccccc2)S(=O)(=O)c2cccc(C(=O)O)c2)cc1 | -6.55% | –
16 | O=C(CN1CCN(S(=O)(=O)c2ccc(Cl)s2)CC1)NCc1ccc(Cl)cc1 | – | 3.66 µM (active)
17 | CCCNC(=O)C1(C)CCN(C(=O)c2cc(F)ccc2C)C1 (stereo not drawn) | 4.07% | –
18 | OC(c1ccc(Cl)c(F)c1)c1ncc(-c2ccccc2Cl)[nH]1 (stereo not drawn) | -18.9% | –
19 | COc1ccccc1CCNS(=O)(=O)c1cn(C)nc1C | 14.6% | –
20 | CCN(CC)C(=O)CN(c1cccc(OC)c1)S(=O)(=O)c1ccc(C)cc1 | -18.1% | –
21 | Cc1cc2nc(-c3ccco3)c(Cc3cccc(F)c3)n2c(C)c1Br | 11.8% | –
22 | COc1ccc(-c2nc(CN3CCC(C(=O)NCCN(CC(C)C)CC(C)C)CC3)c(C)o2)cc1OC | -0.507% | –
23 | O=[N+]([O-])c1ccc(C(S(=O)(=O)Cc2ccccc2)S(=O)(=O)Cc2ccccc2)cc1 | -7.5% | –
24 | O=C(Nc1ccc(NC(=O)c2cccs2)cc1)c1ccc2ccccc2c1 | 1.68% | –
25 | O=C(NCC(O)c1nc2ccccc2[nH]1)c1ccc(Br)cc1 (stereo not drawn) | 20.8% | –

Row | Structure (SMILES) | activity change, negative = cytotoxicity | Potency
26 | CSCC(NS(=O)(=O)c1ccc(C)cc1)C(=O)O (stereo not drawn) | 0.292% | –
27 | Cc1c(CCO)sc[n+]1CC(=O)c1ccc2ccccc2c1 | 9.94% | –
28 | O=S1(=O)CC(N2CCC(Cc3ccccc3)CC2)CN1Cc1ccccc1 (stereo not drawn) | 4.54% | –
29 | CC(=O)Nc1cccc(Nc2ccc(C#N)cc2)c1 | 2.59% | –
30 | Nc1ncnc2c1ncn2[C@@H]1O[C@H](C(=O)N2CCCN(Cc3ccccc3F)CC2)[C@@H](O)[C@H]1O | 0.685% | –
31 | CCOC(=O)C1CCCN(C(=O)c2cccc(S(=O)(=O)N3CCOCC3)c2)C1 (stereo not drawn) | -5.97% | –
32 | CC1Cc2ccccc2N1C(=O)CSc1nc2ccccc2o1 (stereo not drawn) | – | 14.6 µM (active)
33 | O=C(c1ccc2c(c1)OCCO2)C1CCN(S(=O)(=O)c2cccc(F)c2)CC1 | – | 20.6 µM (active)
34 | COc1ccc(S(=O)(=O)N2CCC(C(=O)N3CCc4ccccc4C3)CC2)cc1OC | – | 13 µM (active)
35 | COc1ccc2c(c1)C(c1cccs1)=NNC(c1cccnc1)=N2 | -13.5% | –
36 | COC(=O)c1ccc2c(=O)n(CCN3CCOCC3)c(SCC(=O)Nc3cccc(OC)c3)nc2c1 | -15.6% | –
37 | C[C@@H]1NC(=O)[C@@]2(C)[C@@H](c3ccccc3)[C@H]3COc4ccccc4[C@@H]3N2C1=O | 0% | –
38 | COc1cc2ccccc2cc1C(=O)Nc1ccc(NC(=O)c2cccs2)cc1 | -0.19% | –
39 | Cc1nnc2n1N=C(c1ccccc1)CS2 | 7.55% | –
40 | CC(C)(C)c1ccc(C(=O)NCCC(=O)NCc2ccco2)cc1 | -16.8% | –
41 | O=C(NCCO)c1cccc(-c2cccc3nccn23)c1 | 2.1% | –
42 | Cc1ccc(C(O)c2ncc(-c3ccccc3F)[nH]2)cc1F (stereo not drawn) | 3.69% | –
43 | O=C(NC1CCCC1)C1c2ccccc2OCC(=O)N1CC(F)(F)F (stereo not drawn) | -2.65% | –
44 | Cc1cc([N+](=O)[O-])ccc1NC1CCCC1 | – | 16.4 µM (active)
45 | COCCNC(=O)c1ccc(Cn2c(SCC(=O)NCC3CCCO3)nc3ccc(Br)cc3c2=O)cc1 (stereo not drawn) | 19.5% | –
46 | CCOC(=O)c1ccc(NC(=O)Cn2cnc3cc(C)c(C)cc32)cc1 | 10.5% | –
47 | COc1ccc(NC(=O)C2Cc3c(-c4ccc5c(c4)OCO5)ccnc3O2)cn1 (stereo not drawn) | – | 20.6 µM (active)
48 | CCCCCc1c(Cc2ccccc2)ncn1CCc1ccccc1OC | -27.9% | –
49 | CC(C)c1ccc(S(=O)(=O)Nc2ccc(O)c(Sc3nc4ccccc4s3)c2)cc1 | – | 16.4 µM (active)
50 | O=C1NC(c2ccncc2)Nc2sc3c(c21)CCCC3 (stereo not drawn) | – | 20.6 µM (active)

Row | Structure (SMILES) | activity change, negative = cytotoxicity | Potency
51 | CC(C)CNC(=O)C(=O)NCC(c1ccc2c(c1)OCO2)N1CCOCC1 (stereo not drawn) | 8.13% | –
52 | Cc1cccc(NC(=O)Cn2c(=O)n(Cc3ccccc3)c(=O)c3c(C)c(C)sc32)c1 | – | 5.17 µM (active)
53 | Nc1[nH]c(C(=O)c2ccccc2)c(-c2ccc(Br)cc2)c1C(=O)NC1CC1 | -35% | –
54 | COc1ccc(C)cc1NC(=O)NCc1ccccn1 | 0% | –
55 | O=C(N[C@H]1CC[C@H](CC(=O)N2CCCCC2)O[C@@H]1CO)c1cccc(F)c1 | 4.32% | –
56 | Cc1ccc(S(=O)(=O)N2CCOCC2)cc1NC(=O)c1ccncc1 | -0.489% | –
57 | Cc1nn(-c2ccc(F)cc2)c(-n2cccc2)c1C(=O)N1CCN(c2ccccc2)CC1 | – | 20.6 µM (active)
58 | COc1ccc(NC(=O)CCCN2C(=O)CCn3nc(-c4cn(C)c5ccccc45)cc32)cc1OC | 11.5% | –
59 | CCn1cc2nc(SCc3cccc(F)c3)n(CCc3ccccc3)c(=O)c2n1 | -1.77% | –
60 | Cc1c(NC(=O)c2cc(=O)c3ccccc3o2)c(=O)n(-c2ccccc2)n1C | 0% | –
61 | CN1CCN(CC(=O)Nc2cccc([N+](=O)[O-])c2)CC1 | -17.3% | –
62 | C[C@H]1CN([C@@H](C)CO)C(=O)CCCn2cc(nn2)CO[C@@H]1CN(C)S(=O)(=O)c1cccs1 | 25.4% | –
63 | COc1ccc(CNC(=O)[C@H](Cc2c[nH]c3ccccc23)NC(C)=O)cc1OC | -5.89% | –
64 | Cc1cc(OCC(=O)Nc2nccs2)c2c(C)c(C)c(=O)oc2c1 | -5.19% | –
65 | COc1ccc(NS(=O)(=O)c2cc(NC(=O)c3ccc(S(=O)(=O)N(C)C)cc3)ccc2N2CCOCC2)cc1 | 7.71% | –
66 | c1ccc(-c2nc(NCc3ccco3)c3ccccc3n2)cc1 | – | 23.1 µM (active)
67 | Cc1ccc(NS(=O)(=O)c2ccc(C(C)(C)C)cc2)cn1 | -22.7% | –
68 | Cc1ccccc1S(=O)(=O)NC(=O)C1(C)CCN1C(=O)C1(c2ccc(Cl)cc2)CC1 (stereo not drawn) | 19.1% | –
69 | CC(C)(C)OC(=O)N1CCN(C(=O)c2[nH]c(C(F)(F)F)nc2-c2ccccc2)CC1 | -14.6% | –
70 | CN(C)CCNC(=O)c1ccc(Cl)c2cc3ccccc3nc12 | – | 2.06 µM (active)
71 | CCCSc1nc(NCc2ccco2)c2c3c(sc2n1)COC(C)(CC)C3 (stereo not drawn) | – | 16.4 µM (active)
72 | O=C(COc1ccc(S(=O)(=O)N2CCCC2)cc1[N+](=O)[O-])N1CCCCC1 | -20.5% | –
73 | CCOc1cc(C(C(=O)NCC2CCCO2)N(C(=O)Cn2nnc3ccccc32)c2cccc(OC)c2)ccc1O (stereo not drawn) | -0.512% | –
74 | O=C(NNC(=O)c1ccc(Cl)nc1)c1ccc(Br)cc1 | 12.1% | –
75 | C#C[C@]1(O)CC[C@H]2[C@@H]3CCC4=CC(=O)CC[C@@H]4[C@H]3CC[C@@]21CC | – | 13 µM (active) and 7.31 µM (active)

Row | Structure (SMILES) | activity change, negative = cytotoxicity | Potency
76 | O=C(OCc1ccc(Br)cc1)c1cccc(-c2nnc(-c3ccccc3)o2)c1 | – | 9.2 µM (active)
77 | Cc1ccc(Cn2c(C)c3cnn(CC(=O)NCc4ccccc4)c(=O)c3c2C)cc1 | -13.6% | –
78 | O=S(=O)(Nc1ccccn1)c1cccc(S(=O)(=O)c2ccc(Cl)cc2)c1 | -22.4% | –
79 | O=C(CCNC(=O)c1ccc(Br)cc1)NCC(c1ccco1)N1CCCCC1 (stereo not drawn) | 0.991% | –
80 | O=C(Nc1ccn(Cc2ccccc2)n1)c1cccc(F)c1 | 0% | –
81 | CCN(CC)C(=O)C1=C(C)N(Cc2ccc(OC)cc2)C(=O)C(CC(=O)NCCCCc2ccccc2)C1 (stereo not drawn) | 5.55% | –
82 | COc1cc(CNCc2ccc3c(c2)OCO3)c([N+](=O)[O-])cc1OC | -21.1% | –
83 | O=C1CC(c2ccc(F)cc2F)c2cc3c(cc2N1)OCO3 (stereo not drawn) | 0% | –
84 | CCn1c(CSc2ncccn2)nnc1SCC(=O)N1c2ccccc2CC1C (stereo not drawn) | – | 11.6 µM (active)
85 | O=C(Cc1ccccc1)NCc1ccc(F)cc1 | 8.39% | –
86 | CCN(CC)CCN(C(=O)c1ccc(S(=O)(=O)N2CCOCC2)cc1)c1nc2cc3c(cc2s1)OCCO3 | -7.69% | –
87 | N#CCCC(C#N)(c1cccnc1)N1CCOCC1 (stereo not drawn) | 26.1% | –
88 | COc1ccccc1N1CCN(c2ncnc3onc(-c4cccc(Cl)c4)c23)CC1 | 5.03% | –
89 | CO[C@H]1O[C@@H]2O[C@@]3(C)CC[C@@H]4[C@@H](C)CC[C@@H]([C@H]1C)[C@@]24OO3 | 15.3% | –
90 | COc1cccc(CN(C)C(=O)CC[C@H]2O[C@@H](n3cnc4c(NC(=O)c5ccccc5)ncnc43)[C@H](O)[C@@H]2O)c1 | 1.92% | –
91 | CCS(=O)(=O)Nc1cc(C(=O)OC)ccc1C(=O)OC | 12.8% | –
92 | CCn1c(SCC(=O)NCc2ccco2)nnc1-c1ccc(N)cc1 | 0% | –
93 | Cc1cccc(Nc2nc(-c3ccccc3)cs2)n1 | 3.01% | –
94 | COc1ccc(N)cc1NC(=O)CN1CCOCC1 | 16.4% | –
95 | COc1ccccc1NC(=O)C1=C(C)Nc2ncnn2C1c1sccc1C (stereo not drawn) | 0% | –
96 | COc1ccc(C(C(=O)NC2CCCCC2)N(C(=O)CCl)c2ccccc2Cl)cc1 (stereo not drawn) | 0% | –
97 | NS(=O)(=O)c1ccc(CCNC(=O)CCCCCn2c(=O)[nH]c3ccccc3c2=O)cc1 | 22.6% | –
98 | N#Cc1ccc(-c2ccc3nccn3c2)cc1 | -0.62% | –
